# Screening data from PubChem.
# GPR151 activ: human GPR151 activation | hit rate 1% among 650,000 | PathHunter beta-arrestin GPR151 cells, luminescence | Q8TDV0 | AID 1508602 | activation, % at 11.2 µM; in the data active means activation above about 4.9%;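 further: 0% = median of compound wells and 100% = cells with positive control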
# Target sequence (Q8TDV0 whole entry, looked up): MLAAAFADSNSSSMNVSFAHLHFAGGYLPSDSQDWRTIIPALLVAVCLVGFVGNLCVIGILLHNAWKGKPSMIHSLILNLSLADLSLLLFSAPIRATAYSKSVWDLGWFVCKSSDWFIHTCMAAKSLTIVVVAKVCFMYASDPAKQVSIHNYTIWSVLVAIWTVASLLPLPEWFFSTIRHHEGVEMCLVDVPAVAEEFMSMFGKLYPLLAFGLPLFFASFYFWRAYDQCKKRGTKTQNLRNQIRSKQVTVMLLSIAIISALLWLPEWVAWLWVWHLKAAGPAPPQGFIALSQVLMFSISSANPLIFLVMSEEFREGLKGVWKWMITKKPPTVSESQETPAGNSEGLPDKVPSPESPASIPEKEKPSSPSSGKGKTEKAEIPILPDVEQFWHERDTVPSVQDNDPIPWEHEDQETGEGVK
# FBW7 activator: activators of human E3 ligase FBW7 | AID 1259310 | normalized activity (activation), % at 26.1 µM | hit rate 0.13% among 650,000 | AlphaScreen FBW7–phospho-cyclin E peptide binding, activator screen; in the data active means normalized activity above about 1.9%;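 further: purified mutant Fbw7 with reduced substrate affinity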
# MITF inh: human MITF inhibition, primary screen; hit rate 0.91% among 650,000; AID 1259374; AlphaScreen MITF homodimerization, bead proximity signal; inhibition, % at 2.6 µM; in the data active means inhibition above about 50%;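 further: 0% = vehicle wells with protein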
# TEAD-YAP block: TEAD-YAP interaction inhibition | AID 1259422 | HEK-TIYL cells, TEAD-Gal4/YAP UAS-luciferase luminescence | inhibition, % at 9.12 µM | hit rate 1.4% among 640,000; in the data active means inhibition above about 32%;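 further: 0% = median of test compound wells and 100% = reference inhibitor wells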
# GPR151 conf act: human GPR151 activation, confirmation screen; shares compounds with GPR151 activ; GPR151 PathHunter beta-arrestin cells, luminescence, 90 min; % of EA-reagent control over plate median; activation, % at 11.2 µM; 6,700 tested, under 10 active; AID 1508609;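 active means mean percent activation across replicates above the confirmation screen cutoff of 4.91%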
# GPR119 ag: activates human GPR119 in a GPR151 counter-screen; GPR119 PathHunter beta-arrestin cells, luminescence, 90 min; 0 = compound-well median, 100 = enzyme-acceptor control; hit rate 0.3% among 6,700; activation, % at 11.2 µM; shares compounds with GPR151 activ;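 active means mean percent activation in the counterscreen above 29.09%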;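 further: counterscreen on off-target GPR119 to flag nonselective hits from the GPR151 activator screen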
# * hit, by the source's call; x = not tested or not shown; ! = not active in a repeat. Sampled rows, rich in hits. Any-hit rate of the full collection: about 3.5%.
SMILES,GPR151 activ,FBW7 activator,MITF inh,TEAD-YAP block,GPR151 conf act,GPR119 ag
CC1CCCCC1NC(=O)C1c2ccccc2C(=O)N(C)C1c1cccs1 (stereo not given),7.5*,-0.1,0.2,-8.9,0.5,-6.9
COCC1CCCCN1Cc1c(C(=O)N2CCCN(C)CC2)nc2sccn12 (stereo not given),15.4*,0.1,2.6,6.5,0.1,5.9
CC(C)(C)OC(=O)N1CCCC(c2nc(-c3ccncc3)no2)C1 (stereo not given),5.5*,0.1,-4.6,-5.7,0.1,9.9
Cc1cnc(-c2ccc(C(=O)NC3CC3)cc2)nc1NCCCN1CCCC1=O,5.2*,-0.1,10.6,3.7,0.7,4.8
O=[N+]([O-])c1ccc(CN2CCN(Cc3cc(Br)ccc3O)CC2)cc1,6.6*,-0.1,45.2,31.1,0.4,16.2
COc1cccc(COc2coc(C(=O)NCc3cccnc3)cc2=O)c1,1.2,-0.2,-5.5,0.5,x,x
O=C(CN(c1ccc(Cl)c(C(F)(F)F)c1)S(=O)(=O)c1ccccc1)NCc1ccccn1,0.4,0.0,6.9,-3.7,x,x
COc1cc(C2NC(=O)NC(C)=C2C(=O)OCc2ccccc2)cc(Br)c1O (stereo not given),0.8,0.0,-5.2,1.1,x,x
CC(C)c1ccc(OCC(=O)NCCCS(=O)(=O)N2CCc3ccccc3C2)cc1,8.2*,0.1,1.0,2.1,0.6,-0.8
CC(C)n1cnc2c(NCCCN3CCCC3=O)nc(-c3ccc(C(=O)N4CCN(C)CC4)cc3)nc21,0.9,0.1,15.4,6.1,x,x
N#CC1=C(N)Oc2n[nH]c(-c3ccccc3)c2C1c1ccc(Cl)c([N+](=O)[O-])c1 (stereo not given),6.1*,0.1,-2.8,-1.7,-0.1,3.1
COc1ccc2[nH]c3ccc([N+](=O)[O-])cc3c(=O)c2c1,5.7*,0.1,-7.0,12.5,-0.2,-4.7
O=C1CC(c2nc3ccccc3n2Cc2ccccc2F)CN1c1ccccc1 (stereo not given),8.8*,-0.2,-3.1,-10.7,-0.1,-9.2
Cc1cccc(Nc2nc(N3CCCC3)nc(N3CCCC3)n2)c1,5.6*,0.0,4.0,1.3,1.4,4.1
O=C(Nc1nc(-c2ccc(Cl)c(Cl)c2)cs1)c1ccc(Cl)s1,-0.6,0.3,9.3,-1.3,x,x
Cc1cccc(-c2noc(C3CCN(S(=O)(=O)c4ccc(Cl)cc4)CC3)n2)c1,-0.1,-0.1,6.4,-2.9,x,x
CCNS(=O)(=O)c1ccc(Cl)c(OC)c1,8.0*,0.0,-5.4,-5.5,-0.1,-0.3
CCn1c(SCC(=O)c2cccs2)nc2c1c(=O)n(C)c(=O)n2C,5.3*,-0.1,-3.4,-3.0,0.3,-0.8
O=C(Nc1c(C(=O)N2CCN(Cc3ccccc3)CC2)cnn1-c1ccccc1)c1cccc(F)c1,-0.8,-0.2,-5.5,-5.0,x,x
CC1COc2ccccc2N1C(=O)C(Cl)Cl (stereo not given),-0.9,0.6,6.3,23.4,x,x
Oc1ccc(/C=N/Nc2nc3ccccc3[nH]2)c(O)c1O,-1.1,-0.9,39.5,-17.0,x,x
COc1ccc(CN2CCC3(CCC(CNS(=O)(=O)C(C)C)O3)CC2)cc1 (stereo not given),6.3*,0.0,-3.4,0.4,-0.2,2.6
COc1ccc(-c2noc(Nc3ccc(C(C)C)cc3)n2)cc1,-0.5,0.8,14.7,-10.6,x,x
COc1ccc(-n2c(C)c(C(=O)O)c3cc(OC)c4ccccc4c32)cc1,4.9*,-0.1,2.9,15.7,0.3,5.4
O=[N+]([O-])c1ccc(Oc2ccc(S(=O)(=O)Nc3ccccc3)cc2)cc1,0.8,0.0,-10.8,24.2,x,x
SMILES,GPR151 activ,FBW7 activator,MITF inh,TEAD-YAP block,GPR151 conf act,GPR119 ag
CCOC(=O)C1=C(c2ccccc2)OC(N)=C(C#N)C1c1cccc(Br)c1 (stereo not given),0.7,0.1,4.0,-4.7,x,x
CCOc1ccccc1NC(=O)NCCc1ccc(OC)cc1,-0.7,-0.2,-15.1,6.3,x,x
CCC/C=N/NC(=O)c1ccc(O)cc1,-0.8,0.0,10.1,-18.3,x,x
CCC(=O)Nc1nn2c(CC(C)C)nnc2s1,5.0*,0.1,-13.0,5.5,0.3,-5.9
O=C(CSc1nc2ccccc2[nH]1)Nc1cc(Cl)ccc1Cl,11.0*,-0.1,13.3,1.7,-0.3,-6.9
COc1ccc(Cl)cc1NC(=O)Nc1cn(C)c(=O)c2ccccc12,-0.9,0.0,-4.1,-9.2,x,x
CCc1nc(SCc2cccnc2)c2c(=O)n(C)c(=O)n(C)c2n1,8.2*,0.2,3.8,5.7,0.1,4.4
CCOc1cc(C#N)ccc1OCC(=O)Nc1ccc(Cl)cc1,2.0,0.1,-10.1,-5.6,x,x
O=C(COc1ccc(Cl)cc1Cl)Nc1ncn[nH]1,6.6*,-0.3,12.9,42.4*,2.7,-13.2
O=C(CCc1ccccc1)Nc1nnc(-c2ccc(F)cc2)o1,5.7*,-0.1,-5.6,-5.6,0.6,7.1
Cc1cc(C)c(NS(=O)(=O)c2ccc3c4c2CC(=O)N4CC(C)S3)c(C)c1 (stereo not given),0.0,0.0,-4.1,4.2,x,x
Cn1c(=O)c2c(ncn2Cc2ccc(C#N)cc2)n(C)c1=O,0.1,0.1,4.8,-3.1,x,x
Cc1cc(O)c(C=O)c2c1C(=O)Oc1c(C)c(O)c3c(c1O2)C(O)OC3=O (stereo not given),0.4,-0.2,25.3,-5.8,x,x
O=C1CC(=O)N(Cc2ccco2)C(=O)N1,1.3,0.3,32.6,4.7,x,x
Brc1ccc(Oc2ccc(Oc3ccc(Br)cc3)cc2)cc1,-0.1,0.1,-1.0,2.9,x,x
Cc1ccc(C(=O)Nc2nc3ccc(S(C)(=O)=O)cc3s2)cc1,0.5,-0.3,-10.0,-45.5,x,x
CCOC(=O)c1c(C)n(C)c2ccc(OCC#N)cc12,7.1*,0.0,13.8,10.7,0.0,0.5
O=C(Nc1ncn[nH]1)c1cccc(C(=O)Nc2ncn[nH]2)c1,2.6,-0.4,1.7,1.4,x,x
Cc1ccc(-c2noc(C3CCNCC3)n2)cc1,2.0,0.1,-3.4,-8.9,x,x
CC(C)[C@H](NC(N)=O)C(=O)Nc1ccc(I)cc1,5.9*,-0.1,6.3,1.1,1.7,11.9
CSc1ccccc1NC/C=C/c1ccc([N+](=O)[O-])o1,1.8,-0.2,8.0,7.0,x,x
Cc1cc(C)nc(SCC(=O)Nc2ncc3c(n2)CC(C)(C)CC3=O)n1,5.6*,0.0,5.5,8.5,1.2,12.9
CCOC(=O)C1=C(C)NC(SCC(=O)Nc2cc(C)on2)=C(C#N)C1c1cccs1 (stereo not given),5.8*,0.1,9.2,15.9,-0.8,-8.4
CC(=O)N[C@H]1[C@@H](OCc2ccccc2)O[C@H](CO)[C@@H](O)[C@@H]1OC(=O)c1ccccc1,1.0,-0.1,-5.9,-1.1,x,x
C=CCn1c(CCNC(=O)C(C)C)nc2ccccc21,7.0*,0.0,4.9,-0.8,-0.1,4.2
